Where “and” joins values, the source holds several entries; their conditions need not be identical. Equal values may be shown once. Among all 94,000 compounds or so, about 2,100 (2.2%) were called active. The list comes from a sample in which actives are over-represented; it also holds similar structures and randomly drawn compounds. Values without a mark were called inactive. Cut-off read from the data, not from the text of the source: active = activity change below about -80%; inconclusive = no clear call, values can overlap the other calls; inactive = above that.
Assay: P. falciparum Dd2 growth inhibitors, primary screen, SYBR Green fluorescence, single dose replicates (AID 1159554)
Details: 72 h, at 10 µM, stronger effect = lower value
`COc1ccc2c3c(n(C)c2c1)[C@H](CO)N(C(=O)C1CCCC1)CC31CCN(C(=O)c2ccncc2)CC1` gave an activity change of -53.1%. In the case of `Cc1ccccc1S(=O)(=O)N1CC(=O)N2[C@H](CO)[C@H](c3ccc(C#CC4CC4)cc3)[C@@H]2C1`, the activity change was -84.8% (active). For `N#Cc1cccc(-c2ccc(C3[C@H]4CNC[C@@H]3N4S(=O)(=O)c3ccc(-c4ccccc4)cc3)cc2)c1` (stereo not given in full), the activity change was 14.1% and -40.8%. In the case of `CCCC#Cc1ccc2c(c1)O[C@@H](CN(C)C(=O)c1ccccc1F)[C@H](C)CN([C@H](C)CO)S2(=O)=O`, the activity change was -85.1% (active). In the case of `C[C@@H]1CN([C@H](C)CO)C(=O)Cc2cc(NC(=O)Nc3ccccc3)ccc2O[C@H]1CN(C)Cc1ccc(Cl)c(Cl)c1`, the activity change was -5.47%. In the case of `CCCNC(=O)[C@@H]1[C@@H](CO)[C@@H]2Cn3c(ccc(-c4ccccc4F)c3=O)[C@H]1N2CC1CC1`, the activity change was 4.78%. Work on `O=C(C[C@@H]1C=C[C@@H](NS(=O)(=O)c2ccccc2)[C@@H](CO)O1)NCc1ccccc1F` yielded an activity change of 8.12%. With `COc1ccc(S(=O)(=O)N2CCCCN3[C@@H](CO)[C@@H](c4ccc(C#CCC(C)C)cc4)[C@@H]3C2)cc1` the activity change was -87.6% (active). `COc1ccc(NC(=O)Nc2ccc3c(c2)C(=O)N([C@H](C)CO)C[C@H](C)[C@H](CN(C)Cc2ccncc2)OCCCC[C@H](C)O3)cc1` showed an activity change of 29.4%. `O=C(C1CCCC1)N1[C@@H](CO)[C@@H](c2ccccc2)C12CN(Cc1ccc(F)cc1)C2` showed an activity change of -28%. `COc1ccc(NC(=O)Nc2cccc3c2O[C@H](CN(C)C(=O)Nc2ccc(F)cc2)[C@@H](C)CN([C@@H](C)CO)C3=O)cc1` showed an activity change of -19.9%. For `COc1ccc(NC(=O)N(C)C[C@H]2Oc3cc(C#CCN(C)C)ccc3S(=O)(=O)N([C@@H](C)CO)C[C@@H]2C)cc1`, the activity change was 7.25%. In the case of `C[C@@H]1CCCCO[C@H](CN(C)C(=O)Nc2ccc(C(F)(F)F)cc2)[C@H](C)CN([C@H](C)CO)C(=O)c2cc(NC(=O)Nc3ccc(C(F)(F)F)cc3)ccc2O1`, the activity change was -80.3% (active). In the case of `COCC(=O)N1CC2(C1)CN(Cc1ccccc1F)[C@@H](CO)c1[nH]c3cc(OC)ccc3c12`, the activity change was -88.4% (active). `O=C(NC1CCCCC1)N[C@H]1CC[C@H](CCNS(=O)(=O)c2ccc(F)cc2)O[C@H]1CO` gave an activity change of 24.8%. `C[C@@H]1CCCCO[C@H](CN(C)C(=O)NC2CCCCC2)[C@H](C)CN([C@@H](C)CO)C(=O)c2cc(NC(=O)Nc3ccc(F)cc3)ccc2O1` showed an activity change of -11.4%. Compound `COCC(=O)N1CCC2(CC1)CN(C(=O)Nc1ccccc1F)[C@@H](CO)c1c2c2ccc(OC)cc2n1C` has an activity change of -32.4%. With `Cc1ccc(S(=O)(=O)Nc2ccc3c(c2)CC(=O)N([C@H](C)CO)C[C@@H](C)[C@H](CN(C)Cc2ccc(C(F)(F)F)cc2)O3)cc1` the activity change was 32%. Compound `COc1ccc2c3c(n(C)c2c1)[C@H](CO)N(C(=O)Nc1c(C)noc1C)CC31CN(CC2CC2)C1` has an activity change of -7.59%. Work on `O=C(NC1CCCCC1)N1CC2(C1)[C@H](c1ccccc1)[C@@H](CO)N2S(=O)(=O)Cc1ccccc1` yielded an activity change of -4.41%. With `CN1C(=O)c2cc(NC(=O)C3CCCC3)ccc2OC[C@H]2O[C@H](CC(=O)NCc3ccccc3F)CC[C@H]21` the activity change was -16.4%. `COCCNC(=O)[C@@H]1[C@@H](CO)[C@@H]2Cn3c(ccc(-c4ccccc4F)c3=O)[C@@H]2N1C(=O)C1CC1` showed an activity change of 7.64%. In the case of `C[C@@H]1CCCCO[C@H](CN(C)Cc2ccc(Cl)c(Cl)c2)[C@@H](C)CN([C@@H](C)CO)C(=O)c2cc(NC(=O)Nc3ccccc3)ccc2O1`, the activity change was -83% (active). In the case of `CC(C)(C)[S@@](=O)N1Cc2cc(C(=O)O)nc(-c3cccc(-c4cccc(F)c4)c3)c2[C@H]1CCO`, the activity change was 41.4%. Compound `CC(C)NC(=O)N(C)C[C@@H]1OCCCC[C@@H](C)Oc2ccc(NC(=O)CCCN(C)C)cc2C(=O)N([C@@H](C)CO)C[C@@H]1C` has an activity change of -5.33%. For `C[C@H]1CN([C@@H](C)CO)C(=O)c2ccccc2-c2ccccc2CO[C@@H]1CN(C)S(=O)(=O)c1ccc(C(F)(F)F)cc1`, the activity change was -83.7% (active). Work on `Cc1cc(C(=O)Nc2cccc3c2O[C@@H](CN(C)Cc2ccc(C(=O)O)cc2)[C@H](C)CN([C@@H](C)CO)C3=O)n(C)n1` yielded an activity change of 6.12%. With `CO[C@H]1CN(C)C(=O)c2cc(NC(=O)c3ccc4c(c3)OCO4)ccc2OC[C@@H](C)N(CCC(F)(F)F)C[C@H]1C` the activity change was -12.7%. In the case of `C/C=C/c1cnc2c(c1)C(=O)N([C@H](C)CO)C[C@@H](C)[C@H](CN(C)Cc1cccc(C(=O)O)c1)O2`, the activity change was 27.8%. Work on `CCC(=O)Nc1ccc2c(c1)C(=O)N(C)C[C@@H](OC)[C@@H](C)CN(Cc1ccccc1F)[C@H](C)CO2` yielded an activity change of -23.2%. Compound `CO[C@H]1CN(C)C(=O)c2ccc(NC(C)=O)cc2OC[C@@H](C)N(C(=O)c2ccccn2)C[C@@H]1C` has an activity change of 13.4%. In the case of `Cn1cnc(CCNC(=O)C[C@H]2CC[C@@H]3[C@H](COC[C@H](O)CN3C(=O)C3CC3)O2)c1`, the activity change was -3%. `CCS(=O)(=O)Nc1ccc2c(c1)C(=O)N(C)[C@@H]1CC[C@H](CC(=O)N3CCCCC3)O[C@@H]1CO2` gave an activity change of 6.13%. `CCCC#Cc1ccc([C@H]2[C@H]3CN(C(=O)Nc4cccc(F)c4)CC(=O)N3[C@H]2CO)cc1` gave an activity change of -4.18%. `CO[C@@H]1CN(C)C(=O)c2cc(NC(=O)NC3CCCC3)ccc2OC[C@H](C)NC[C@H]1C` showed an activity change of 14.4%.

From PubChem BioAssay AID1159554 (Broad Institute, 2015)
